Shown are actives, neighbours in structure and some others; about 12% of the full set was active somewhere.
JMJD2A Tudor – JMJD2A Tudor domain (human) inhibition; O75164; AlphaScreen JMJD2A-Tudor / H3K4me3 peptide binding; Potency, µM (top dose mostly 114 µM), inactives show at the top dose activity change, negative = inhibition, hits mostly inhibitors; 390,000 tested, 4.4% active; further: on the % scale 0 is the no-effect control and ±100 the full control effect; nearly all actives have a fitted effect of over 50% in size
Target sequence (O75164 whole entry, looked up, the tested form may be a part): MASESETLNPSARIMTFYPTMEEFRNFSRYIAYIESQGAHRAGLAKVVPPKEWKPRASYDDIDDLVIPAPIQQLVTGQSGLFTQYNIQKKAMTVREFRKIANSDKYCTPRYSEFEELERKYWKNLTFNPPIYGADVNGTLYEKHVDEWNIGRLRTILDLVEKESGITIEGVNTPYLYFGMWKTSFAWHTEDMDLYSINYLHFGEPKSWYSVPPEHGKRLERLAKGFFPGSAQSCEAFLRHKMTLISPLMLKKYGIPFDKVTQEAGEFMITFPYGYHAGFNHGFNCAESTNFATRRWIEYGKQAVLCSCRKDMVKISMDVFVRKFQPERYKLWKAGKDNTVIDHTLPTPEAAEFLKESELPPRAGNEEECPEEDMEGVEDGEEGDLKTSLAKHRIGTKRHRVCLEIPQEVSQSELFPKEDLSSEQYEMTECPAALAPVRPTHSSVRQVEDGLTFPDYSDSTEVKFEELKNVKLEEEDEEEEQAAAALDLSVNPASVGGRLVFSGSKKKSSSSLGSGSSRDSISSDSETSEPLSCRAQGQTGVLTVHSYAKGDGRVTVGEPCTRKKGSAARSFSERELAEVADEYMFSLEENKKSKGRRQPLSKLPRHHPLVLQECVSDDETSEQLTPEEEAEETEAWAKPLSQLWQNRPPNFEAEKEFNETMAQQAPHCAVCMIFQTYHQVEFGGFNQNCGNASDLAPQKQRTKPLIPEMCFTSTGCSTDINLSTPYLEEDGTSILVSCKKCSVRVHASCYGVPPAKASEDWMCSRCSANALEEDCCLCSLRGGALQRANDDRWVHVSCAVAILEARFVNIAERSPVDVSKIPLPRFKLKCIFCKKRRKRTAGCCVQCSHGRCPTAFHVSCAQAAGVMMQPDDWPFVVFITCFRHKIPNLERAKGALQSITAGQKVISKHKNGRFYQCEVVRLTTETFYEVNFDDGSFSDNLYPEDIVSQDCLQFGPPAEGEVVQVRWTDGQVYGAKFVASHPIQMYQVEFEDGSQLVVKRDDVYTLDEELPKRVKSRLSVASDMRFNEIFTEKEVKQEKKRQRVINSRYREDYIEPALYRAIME
L3MBTL1 inh – blocks human L3MBTL1; Q9Y468; AlphaScreen L3MBTL1–H3K9me1 peptide binding; Potency, µM (top dose mostly 57.1 µM), for the others: top-dose activity, negative = inhibition, hits mostly inhibitors; 230,000 tested, 0.66% active; AID 485360; further: on the % scale 0 is the no-effect control and ±100 the full control effect; nearly all actives have a fitted effect of over 60% in size
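L3MBTL1 (50 nM) pre-complexed 30 min with biotinylated H3(1-15)K9me1 peptide (75 nM), then compounds added for 30 min at room temperature; AlphaScreen streptavidin donor/nickel chelate acceptor beads (10 ug/mL final) read after 30 min dark incubation.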
BAZ2B inh – blocks human BAZ2B; AID 504333; Potency, µM (doses to about 114 µM), without a hit: top-dose activity change, negative = inhibition, most hits filed as inhibitors; AlphaScreen BAZ2B-H3K14Ac peptide displacement; Q9UIF8; 360,000 tested, 4.4% active; further: on the % scale 0 is the no-effect control and ±100 the full control effect; nearly all actives have a fitted effect of over 60% in size
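Multi-concentration screen (max 110 uM) measuring displacement of acetylated histone H3 peptide from BAZ2B by AlphaScreen, using 50 nM protein, 50 nM peptide and 10 ug/mL streptavidin donor plus Ni-chelate acceptor beads.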
Sfp inh – inhibitors of Bacillus subtilis Sfp phosphopantetheinyl transferase; Potency, µM, for inactives: largest response in the series, negative = inhibition, usual class: inhibitors; AID 1490; 310,000 tested, 3.5% active; Biochemical Sfp PPTase activity, qHTS; Q9F4F7;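 further: the enzyme is Sfp with the accession as filed and its product quenches rhodamine fluorescence; 0% = enzyme reaction without inhibitor and -100% = no enzyme wells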
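Fluorescence-quenching assay: 15 nM Sfp-PPTase preincubated 15 min at room temperature with compound, then 5 uM rhodamine-CoA and 12.5 uM BHQ-2-labelled YbbR peptide added. Fluorescence (ex 525/em 598 nm) read at start and after 30 min; difference gives rate.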
G9a inh – blocks human histone lysine methyltransferase G9a; Q96KQ7; G9a H3K9 monomethylation, AlphaScreen, 2 h; Potency, µM (highest dose often 102 µM), inactives show at the highest dose activity, negative = inhibition, hits mostly inhibitors; 350,000 tested, 8.8% active; AID 504332; further: on the % scale 0 is the no-effect control and ±100 the full control effect; nearly all actives have a fitted effect of over 75% in size
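Readings reflect AlphaScreen signal from monomethyl-H3K9 antibody detection. HMT at 20 nM; substrate b-H3K9 500 nM; cofactor SAM 20 uM; 2 h RT reaction; compounds tested as titrations in qHTS with 15 min preincubation.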
HP1b chromo inh – HP1-beta chromodomain-methylated histone interaction inhibition | Potency, µM (doses to about 114 µM), without a hit: at the top dose activity change, negative = inhibition, actives largely listed as inhibitors | AID 540317 | P83916 | AlphaScreen HP1-beta / biotin-H3K9me3 peptide binding | 390,000 tested, 0.56% active; further: nearly all actives have a fitted effect of over 70% in size
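HP1-beta protein (50 nM final) preincubated 30 min at room temperature with biotinylated H3(1-18)K9me3 peptide (50 nM) in PBS pH 7.4, 0.01% Tween-20, then compound added for 30 min. AlphaScreen streptavidin donor/nickel chelate acceptor beads (10 ug/mL final), 30 min dark, luminescence read.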
Starred values were filed as active, the others as inactive; ? = inconclusive; . = not tested or not shown; [ ] = another dose, or the depositor's remark. The call rests on the fitted dose curve; in most records, active means well fitted curve in the direction sought with a large enough effect; inconclusive means small, poorly fitted or top-dose-only effect, or another doubt; inactive means no such curve, though single readings can be large; an effect the other way counts as inactive or inconclusive. Potency means the concentration at half of the fitted maximal effect.

SMILES	JMJD2A Tudor	L3MBTL1 inh	BAZ2B inh	Sfp inh	G9a inh	HP1b chromo inh
CCOc1ccc(-n2c(SCC(=O)N3CCOCC3)nc3c([nH]c4ccccc43)c2=O)cc1	-10%	.	2%	.	-1%[59 µM]	6%[57 µM]
CSc1ccc(NC(=O)NCCN2CCc3ccccc3C2)cc1	?	-14%	?	-28%	?	-5%
CCc1ccccc1NC(=O)c1sc2nc3n(c(=O)c2c1C)CCC3	-23%	.	-31%	.	-29%[59 µM]	28%
c1ccc(-c2ccc(CN3CCSCC3)cc2)cc1	20µM*	-2%	?	?	.	?
COC(=O)c1ccccc1NC(=O)CNc1cc(Cl)ccc1N1CCOCC1	-25%	5%	-5%	?	45µM*	-2%
CC1Cc2nc(SCC(=O)Nc3nccs3)n(C)c(=O)c2S1 (configuration not stated)	-15%	-25%	-7%	50µM*	?	58%
Cc1ccc(C(=O)OCC(=O)NCCc2ccc(S(N)(=O)=O)cc2)o1	-9%	-5%	.	.	.	7%
Cc1ccc(Cn2ncc3c4sc(C)cc4n(C)c3c2=O)cc1	-23%	.	.	.	.	.
CCc1[nH]c(=S)c(C#N)c(-c2ccccc2)c1C(=O)OC	?	26%	-6%	-11%	16µM*	20%
C=C1C=C(Br)C2(OCCCO2)[C@H]2OC12 (some centres not stated)	.	.	.	6%	.	.
Cc1ccc2c(c1)N(C)/C(=C/c1cccc[n+]1C)S2	?	.	?	-24%	6.3µM*	-25%
Cc1cc(C(=O)OCC(=O)N2c3ccccc3CC2C)c(C)o1 (configuration not stated)	-20%	0%	-31%	0%	11µM*	-2%
Cc1cc(NC(=O)CCCS(=O)(=O)c2nc(-c3cccs3)cc(C(F)(F)F)n2)no1	-12%	-4%	-4%	-20%	50µM*	84%
CS(=O)(=O)Nc1ccc(-c2n[nH]c(=S)n2-c2ccccc2)cc1	5.6µM*	.	-7%	-9%	0.5µM*	26%
CCn1c2ccccc2c2cc(CN3CCN(C(=O)c4ccco4)CC3)ccc21	35µM*	?	?	56µM*	?	?
COc1cccc(CN2CCC(C(=O)N3CCN(c4ccccc4F)CC3)CC2)c1	8.9µM*	-5%	-33%	-11%	10µM*	?
Cc1ccc(NC(=O)N2CCCc3ccccc32)cc1	-29%	0%	8%	14%	6%	-21%
CCc1nnc(NC(=O)c2csc3c2CCC(C)C3)s1 (configuration not stated)	.	3%	-14%	24%	11%	.
O=C(O)c1ccc(-c2c3nc(c(-c4ccc(C(=O)O)cc4)c4ccc([n-]4)c(-c4ccc(C(=O)O)cc4)c4nc(c(-c5ccc(C(=O)O)cc5)c5ccc2[n-]5)C=C4)C=C3)cc1.[Mn+3]	.	.	.	-23%	.	.
Cc1ccc(C(=O)CC2(O)C(=O)N(C)c3ccccc32)o1 (configuration not stated)	-21%	.	0%	-2%	50µM*	41%
C/C(=N\NS(=O)(=O)c1ccc(Cl)c([N+](=O)[O-])c1)c1ccc(C)o1	?	.	79µM*	-13%	-36%[12.7 µM]	43%
Cc1nnc(C)c2c(C)n(-c3ccccc3N)c(C)c12	?	-35%	-38%	56µM*	-44%	13%
CCOc1ccc(NC(=O)Cc2ccc(NC(=O)N3CCCCc4ccccc43)cc2)cc1	-25%	.	-23%	.	15%[59 µM]	12%
O=C(NCc1ccc2c(c1)OCO2)C(=O)NC1CCCCC1	50µM*	.	-3%	21%	?	?
CC(=O)Nc1ccc(S(=O)(=O)N2CCN(C(C)CCc3ccccc3)CC2)cc1 (configuration not stated)	1µM*	.	50µM*	-13%	7.1µM*	?
SMILES	JMJD2A Tudor	L3MBTL1 inh	BAZ2B inh	Sfp inh	G9a inh	HP1b chromo inh
COc1ccc(OC)c(CN2CCN(C(=O)c3cc4ccccc4cc3O)CC2)c1	?	.	-39%	5%	?	-29%
O=c1nc(N/N=C/c2ccccn2)cn[nH]1	18µM*	5µM*	2.5µM*	23%	3%	59%
O=C(NCCCCCCNC(=O)ON=C1CCCCC1)ON=C1CCCCC1	.	.	.	4%	26%[59 µM]	.
CC1CN(Cc2csc(-c3ccc(Cl)cc3)n2)CC(C)O1 (configuration not stated)	10µM*	4%	50µM*	-31%	40µM*	?
O=[N+]([O-])c1ccc2c(c1N1CCCCC1)=NC1(CCCCC1)[N+]=2[O-]	?	-28%	35µM*	25µM*	50µM*	40µM*
CC(C)[C@@H](CC(=O)N[C@@H]1CCCC[C@H]1C(=O)N[C@H](CC(=O)N[C@@H](CCC(=O)O)CC(=O)O)Cc1ccccc1)NC(=O)C[C@H](Cc1c[nH]c2ccccc12)NC(=O)[C@@H]1CNCC[C@H]1N	.	.	.	-8%	.	.
CSC1=C(C#N)C(=O)NC(c2ccccc2O)S1 (configuration not stated)	-9%	3%	?	?	-105%[59 µM]	18%
O=C(NCCc1ccc(Cl)cc1)c1c2c(nc3ccccc13)C(=O)N(C1CCCCC1)C2	-8%	.	-4%	.	13%[59 µM]	32%
O=C(COC(=O)c1n[nH]c(=O)c2ccccc12)c1ccc(Br)cc1	10%	-6%	1%	-9%	22%	53%
Cc1cccc(-[n+]2c(C)cc(C)c3c(=O)[nH]c(=O)[nH]c32)c1	-1%	-6%	2%	2%	50µM*	22%
Cc1c(C(=O)N2CCCCCC2)c(S(=O)(=O)Nc2ccc(OC(F)(F)F)cc2)c(C)n1C	-33%	.	-33%	.	-23%[59 µM]	49%
CCCCC(CC(O)COCCC)c1n[nH]c(=S)n1-c1ccccc1 (configuration not stated)	16µM*	-1%	-1%	?	15%[0.501 µM]	40%
O=[N+]([O-])c1ccccc1-c1ccc(/C=N/n2cnnc2)o1	-29%	-2%	-6%	10%	-1%	-3%
Cc1cccc(N2CCN(C(=O)Cc3c(C(=O)O)c(C)cn3C)CC2C)c1 (configuration not stated)	-15%	.	-12%	.	-2%[59 µM]	9%
CCCC(=O)Nc1ccc(C(=O)NNC(=S)NC(=O)c2ccc(Br)o2)cc1	-4%[11.4 µM]	14%	5%	12%	40µM*	?
O=C(Nc1ccc(CN2CCOCC2)cc1)c1ccc(-c2ccc(Cl)cc2Cl)o1	-27%	-18%	?	-4%	40µM*	3%
COc1cc2c(cc1O)-c1ccccc1CN(C)C2	.	.	.	-21%	.	.
CCC(=O)Oc1c(Sc2ccc(Cl)cc2)c(C)nn1-c1ccccc1	-22%	.	1%	.	2.8µM*	30%
Cc1ccc(S(=O)(=O)n2cc(-c3ccccc3)c3ccccc32)cc1	24%	39%	20%	.	-3%[0.501 µM]	77%
CC(=Nc1cccc(O)c1)c1sc2ccccc2c1O	-10%	1%	40µM*	-18%	?	17%

Screening results deposited in PubChem by National Center for Advancing Translational Sciences (NCATS).
